Test results as given in PubChem BioAssay AID720648 (The Scripps Research Institute Molecular Screening Center, 2013).
Screen size: about 370,000 compounds; about 3,100 (0.84%) were called active.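 Rule for the calls: active = inhibition above the mean of compounds lying between control limits plus 3 SD, set per campaign (cut at about 8.5% in these data); inactive = the rest.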 Shown is part of a subset that was picked to be rich in actives.

target: Disintegrin and metalloproteinase domain-containing protein 17 (Homo sapiens) (UniProt P78536); assay: ADAM17 inhibitors, primary screen, biochemical, QFRET (AID 720648); conditions: recombinant ADAM17, EDANS/DABCYL FRET peptide cleavage; at 6.95 µM; active compounds read high;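 note: 0% = DMSO-only wells as the low control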
Sequence (P78536 215-824 limits assumed): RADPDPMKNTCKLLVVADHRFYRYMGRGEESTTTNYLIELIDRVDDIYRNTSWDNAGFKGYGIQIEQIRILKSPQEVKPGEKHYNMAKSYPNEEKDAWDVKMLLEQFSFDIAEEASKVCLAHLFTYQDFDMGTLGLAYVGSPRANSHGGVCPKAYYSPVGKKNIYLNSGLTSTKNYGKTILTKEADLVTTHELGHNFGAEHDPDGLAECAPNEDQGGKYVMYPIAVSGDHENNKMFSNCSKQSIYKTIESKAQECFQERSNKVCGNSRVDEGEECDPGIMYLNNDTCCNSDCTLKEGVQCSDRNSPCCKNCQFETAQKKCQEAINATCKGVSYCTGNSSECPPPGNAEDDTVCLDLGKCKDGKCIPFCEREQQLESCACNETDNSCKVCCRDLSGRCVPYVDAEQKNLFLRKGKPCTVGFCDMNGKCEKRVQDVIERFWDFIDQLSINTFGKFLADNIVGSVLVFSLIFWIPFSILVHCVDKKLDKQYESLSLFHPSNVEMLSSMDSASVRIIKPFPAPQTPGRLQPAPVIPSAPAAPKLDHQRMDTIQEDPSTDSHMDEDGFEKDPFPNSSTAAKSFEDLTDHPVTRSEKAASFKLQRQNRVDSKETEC

inhibition, inactive:
O=C1Nc2ccccc2OC1CC(=O)N1CCCCCCC1 (stereo unspecified) -1.23%, COc1ccc(Cl)cc1C=CC=NNC(=O)c1ccncc1 -4.19%, CNC(=S)N/N=C/c1ccc(OCc2ccccc2)c(Br)c1 -1.43%, O=C(CSc1nnc(-c2cccc(Cl)c2)n1Cc1ccco1)Nc1ccc(OCc2ccccc2)cc1 4%, CC(C)(C)c1ccc(C(=O)Nc2cc(Cl)c(Br)cc2C(=O)O)cc1 8.45%, O=C(COc1ccccc1)Nc1nonc1NC(=O)COc1ccccc1 -4.34%, N#CCC[C@H]1CC[C@]2(CCCN(Cc3ccc(Cl)cc3)C2)O1 -4.85%, C=C(C)C1CC23C(=O)C4(C(=O)c5ccccc5)C[C@@]5(C)CCC(CC2C1(C)C)(C4=O)C35OC (stereo partly specified) -2.35%, COc1ccc(CCC(=O)OCC(=O)Nc2ccc(C)c(S(=O)(=O)N(C)C)c2)cc1 0.46%, O=C(C(=O)N1CCC(CNS(=O)(=O)Cc2ccccc2)CC1)c1cc2ccccc2o1 -3.01%, COc1ccc(C(=O)OCC(=O)NC(=O)CCSc2ccccc2)cc1 0.55%, CCOC(=O)C1CCN(C(=O)C(C)(C)NC(=O)Nc2ccc(F)c(F)c2)CC1 0.09%, O=[N+]([O-])c1cc(S(=O)(=O)NCCc2ccccn2)ccc1Cl 0.55%, COc1ccccc1N(C(=O)Cn1nnc2ccccc21)C(C(=O)NCc1ccco1)c1ccc(C)o1 (stereo unspecified) -3.12%, CC(C)Oc1ccc(C2NC(=O)NC2=O)cc1 (stereo unspecified) -3.2%, COC(=O)[C@]12C[C@H](CC(=O)N3CCOCC3)C(=O)N(Cc3ccc(Cl)cc3Cl)C1=C[C@H](C(C)C)O[C@@H]2C1CC1 -2%, COC(=O)C1CN(CC(C)C)CCS(=O)(=O)N1Cc1ccc(C)cc1 (stereo unspecified) -8.74%, CC(CCN1CCC(C(O)(c2ccccc2)c2ccccc2)CC1)Oc1ccc(Cl)cc1 (stereo unspecified) 4.85%, COc1ccc(OCC(=O)OCC(=O)Nc2ccc(S(=O)(=O)N3CCCCC3)cc2)cc1 -0.04%, C[C@]12c3[nH]c4ccc(Cl)cc4c3CCN1C(=O)[C@@H](CC(=O)NCCCn1ccnc1)C[C@@H]2C(=O)N1CCOCC1 4.49%, c1coc(CCNc2ncnc3ccc(-c4ccc5c(c4)OCO5)cc23)c1 -61.9%, O=C1[C@H]2[C@@H](c3ccc(F)cc3)N3C(=O)N(c4ccc(C(F)(F)F)cc4)C(=O)[C@@]3(Cc3ccccc3)[C@H]2C(=O)N1C1CCCCC1 1.1%, COc1ccc(-n2c(COc3ccc(C)cc3)nnc2SCC(=O)Nc2ccc(Oc3ccccc3)cc2)cc1 -2.03%, Cc1cc(-c2ccc(C)c(S(=O)(=O)NCCCN(Cc3ccccc3)C(C)C)c2)on1 -3.83%, Cc1ccc(Cn2cc(COC(=O)N(C)Cc3ccccc3)nn2)cc1 -1.03%, C=CCN1C(=O)[C@@H](CC(=O)N2CCN(C(=O)c3ccco3)CC2)[C@]2(C(=O)OC)CCCCC=C12 1.66%, CCN1C(=O)[C@H]2[C@@H](c3ccc(C(F)(F)F)cc3)N[C@]3(CCCN(Cc4ccc(Br)cc4)C3=O)[C@H]2C1=O 0.02%, Cc1nc2ccc(C(=O)N3CCN(C(=O)C(C)(C)C)CC3)cc2n1C1CCCC1 3.54%, Cc1cc(=O)[nH]c(SCC(=O)Nc2ccc(Cl)cc2C)n1 3.04%, COc1ccc(-n2c(SCC(=O)Nc3ccc4c(c3)OCCO4)nnc2-c2ccc(Cl)cc2)cc1 4.24%, O=C(NC1CCC1)c1ccc(C#CC2CC2)cn1 -2.55%, O=C(CSc1nnc(-c2ccccc2)n1Cc1ccco1)Nc1ccccc1-c1ccccc1 3.73%, C=CCN(Cc1ccc2c(c1)OCO2)C(C#CC1CC1)C(C)(C)C (stereo unspecified) -5.97%, CCCCCCN1C[C@@H](O)[C@H](n2cc(COC(=O)c3ccccc3)nn2)C[C@@H]1c1ccc(Cl)cc1 -1.65%, COc1ccc(C(=O)C2CCCN(C(=O)c3cnsn3)C2)c(C)c1 (stereo unspecified) -4.24%, CN(C)S(=O)(=O)c1cccc(NC(=O)COC(=O)c2cc(=O)[nH]c(=O)[nH]2)c1 0.24%, COCCCNC(=O)C[C@H]1C[C@@]2(C(=O)OC)C(=C[C@H](C(C)(C)C)O[C@@H]2C)N(Cc2ccc(Cl)cc2Cl)C1=O 3.29%, CC(C)N1CCCCC(NC(=O)C(C)(C)C)C1=O (stereo unspecified) -2.39%, O=C(COC(=O)C1(c2ccc(F)cc2)CCCC1)N1CCNC1=O -6.77%, C[C@@H](NC(=O)c1nc[nH]c1C(=O)N1CCN(C(=O)OC(C)(C)C)CC1)c1ccccc1 -5.12%, Clc1ccc(-n2c(COc3ccccc3)nnc2SCc2nc3ccccc3[nH]2)cc1 1.5%, Cc1ccc(CC2(C)C(=O)Nc3ccc(OC(F)(F)F)cc32)cc1 (stereo unspecified) 8.02%, O=C(CSc1nc2ccccc2o1)N/N=C/c1ccccc1C(=O)O -4.58%, O=C(OC12CCCN(C1)/C(=C/c1cccnc1)C2)C1CCCC1 (stereo unspecified) 1.56%, CCSc1nnc(SCC(=O)NNC(=O)c2ccccc2F)s1 -2.03%, CC(=O)Nc1ccc(C(=O)CSc2nnc(Cc3ccccc3)o2)cc1 2.43%, C[C@H]1CN(c2ccc(Br)cc2)C(=O)[C@@H]1CC(=O)Nc1ccc(Br)cc1 -0.38%, Cc1ccccc1C(=O)O -1.22%, CC(C)CC1C(=O)N(Cc2cn(CC3CCCCC3)nn2)CCS(=O)(=O)N1Cc1ccc(-c2ccc(Cl)cc2)cc1 (stereo unspecified) -0.31%, N#Cc1cccc(C(=O)NCC2CCN(C(=O)C(=O)c3cc4ccccc4o3)CC2)c1 -3.28%, CCn1c(SCC(=O)c2ccc(Cl)s2)nnc1-c1cccs1 -2.07%, O=C(c1ccccc1)c1ccc(-c2ccccc2C(=O)NC2CCCCN(Cc3ccc(Cl)cc3)C2=O)cc1 (stereo unspecified) -0.61%, O=C(CCS(=O)(=O)c1ccccc1)Nc1ccc(Cl)c(Cl)c1 5.76%, O=C(Nc1ccccc1C(=O)NCCCn1ccnc1)c1ccc(Cl)cc1Cl 2.53%, CN(C(N)=NC(=O)/C=C/c1ccccc1)C(C#Cc1ccccc1)Cc1ccccc1 (stereo unspecified) 0.96%, COc1ccc(N2C(=O)C(CC(=O)Nc3ccccc3)N(Cc3ccc(OC)c(OC)c3)C2=O)cc1 (stereo unspecified) -0.55%, CN(C)Cc1cn(-c2ccc(-c3noc4c3C(=O)N(CC(=O)N3CCOCC3)CC4)cc2)nn1 -1.12%, CCOC(=O)[C@]12CCCC3=C1N(CCC3)C(=O)[C@@H](CC(=O)NCc1cccs1)C2 0.06%, CCC(c1ccc(NC(=O)OC(C)(C)C)cc1)c1cc(OC)cc(OC)c1 (stereo unspecified) 3.59%, O=S1(=O)c2c(cccc2N2CCSCC2)Oc2ccccc2CN1Cc1cn(Cc2ccc(F)cc2)nn1 -0.02%, CSc1ccc(C=Nn2c(-c3ccc(F)cc3)n[nH]c2=S)cc1 -0.62%, O=C1CC[C@@]23CCCN2C(=O)CCC[C@H]3[C@H]1Cc1ccccc1 -7.14%, CC1Cc2ccccc2N1S(=O)(=O)c1cccc(C(=O)OCC(=O)N2CCOCC2)c1 (stereo unspecified) -5.91%, CCOC(=O)N1CCN(C(=O)C[C@@H]2C(=O)N(CCc3ccc(Cl)cc3)C3=CCCC[C@]32C(=O)OCC)CC1 -1.27%

inhibition, active:
COc1ccc(S(=O)(=O)Nc2ccc(O)c(Sc3nc4ccccc4s3)c2)cc1 9.23%, CCN1C(=O)C(CC(=O)Nc2cc(C)ccc2C)SC1=Nc1ccc(S(N)(=O)=O)cc1 (stereo unspecified) 9.07%, COc1cc(C2CC(=O)N3CN(Cc4ccccc4)CSC3=C2C#N)ccc1OCc1ccccc1 (stereo unspecified) 10.2%, COc1ccc(CN(C)C(=O)CC(c2ccccc2)c2ccccc2)cc1 11%, Cc1cc(Nc2ccccc2)n(C(=O)c2ccc(N)cc2)n1 8.62%, Cc1ccc(Cn2nnc3c(=O)[nH]c(C4CCN(S(=O)(=O)/C=C/c5ccccc5)CC4)nc32)cc1 8.9%, O=C(NCc1ccccc1)C1=C[C@@H](c2ccc(C(F)(F)F)cc2)C[C@@H](OCc2ccc(CO)cc2)O1 10.7%, COC(=O)N(C)C[C@@H]1OCc2cnnn2CCCC(=O)N([C@@H](C)CO)C[C@@H]1C 8.71%, Cc1cc(C)cc(NC(=S)NCCc2c[nH]c3ccccc23)c1 16.1%, O=C(Nc1ccc(C(=O)NCc2ccccc2Cl)cc1)C1=CSCCO1 10.3%, CCOc1ccc(Nc2nc(Cc3nnc(SCC(=O)c4ccc(C)cc4)o3)cs2)cc1 13.7%, N#C/C(=C/c1ccc(N2CCCCC2)o1)C(=O)NCCc1c[nH]c2ccccc12 15.4%, COc1cccc(CNc2nc(C(F)(F)F)nc3ccccc23)c1 10.3%, COc1ccc(Cn2cc(CN3CCS(=O)(=O)N(Cc4ccc(-c5cccc(Cl)c5)cc4)C(C)C3=O)nn2)cc1 (stereo unspecified) 10%, O=C(Nn1c(SCc2ccc([N+](=O)[O-])cc2)nc2ccccc2c1=O)c1ccc(F)cc1 8.99%, Cn1nc(C(F)(F)F)c2cc(NC(=O)OCC(C)(C)C)sc21 8.91%, CCOc1ccccc1C1CC(c2cccc(NS(C)(=O)=O)c2)=NN1C(=O)c1ccccc1 (stereo unspecified) 12.6%
